Consider 45 compounds from PubChem BioAssay AID2685 (National Center for Advancing Translational Sciences (NCATS), 2010).

Out of some 320,000 compounds screened, about 2,100 (0.66%) were called active. Another 53% or so got no clear call; they are omitted. Calls follow the shape of the dose curve; as a rule, active = well fitted inhibition curve with a large enough effect in the signal ratio, with a control signal flat (not every such curve was filed as active); inconclusive = small, poorly fitted or top-dose-only effect, or effect the other way, or a change in a side signal; inactive = flat fitted curve, though single readings scatter; the % refers to the signal ratio. This excerpt belongs to a sample that is enriched for actives.
Potency is read from the fitted curve at half-maximal effect.

This test can be described thus: qHTS Assay for Lipid Storage Modulators in Drosophila S3 Cells.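 As to cell number change: cells counted by Cell Tracker Red CMTPX staining in the red channel.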 The following applies: BODIPY lipid droplet fluorescence, 18-24 h, cells fed with added oleic acid; cell number change: measured here: cell count max response; series mostly up to 46.1 µM. The procedure, abridged: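 Drosophila S3 cells loaded with oleic acid (400 uM, as added) and compounds at several concentrations; lipid droplets imaged by 488-nm laser-scanning cytometry, 500–530 nm intensity and object ratio to cell channel. Percent activity normalized to 20 uM Triacsin C.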
For orientation: Quantitative high-throughput screening tests each substance at several concentrations.
On to `COc1cccc(-c2csc3nc[nH]c(=O)c23)c1`, for which the Potency is 20.6 µM (active).
`COc1ccc(OCC(NS(=O)(=O)c2ccc(-n3cnnn3)cc2)C(C)C)cc1` (centres undefined): the Potency is 0.13 µM (active).
For the compound `Cc1ccccc1-n1nc2c(c1NC(=O)c1cccs1)CS(=O)(=O)C2`, the Potency result is “inactive”.
On to `O=C(COc1ccc(Cl)cc1)N(Cc1ccco1)C1CCS(=O)(=O)C1` (centres undefined), for which the Potency entry was “inactive” and the cell number change came to 5.12%.
With `COCCC(=O)NC12CC3CC(CC(C3)C1)C2`, the Potency entry was “inactive” and the cell number change is -7.91%.
On the same counts, the results for `CC(C)(C)c1ccc(C2(C)NC(=O)N(CC(=O)NCc3cccs3)C2=O)cc1` (centres undefined) are 5.17 µM (active) and 3.77%.
With `Cc1ccc(NS(=O)(=O)c2ccc3c(c2)N(C)CCO3)cc1`, the Potency entry was “inactive” and the cell number change came out at 5.66%.
On to `COC(=O)c1ccccc1NC(=O)c1cccnc1`, for which the Potency result was “inactive” and the cell number change amounted to 10.2%.
For the compound `COc1ccc(NC(=O)C2=CC(c3ccc(C)cc3)=NS(=O)(=O)N2C)cc1`, the Potency is 5.17 µM (active) and the cell number change was 4.61%.
For `Cc1cccc(C)c1OCc1cc(C(=O)N2CCC(c3ccncc3)CC2)no1`, in that order: “inactive” and -16.1%.
`COc1ccc(Nc2ccncc2[N+](=O)[O-])cc1`: the Potency entry was “inactive” and the cell number change was 12.3%.
In the case of `Cc1ccc(SCc2nc3ccccc3n2CC(=O)Nc2ccc(Cl)cc2)cc1`, the Potency was 11.6 µM (active) and the cell number change was -17.3%.
For the compound `CCc1nc2ccccc2c(C(=O)OCC(=O)NCc2ccco2)c1C`, the Potency entry is “inactive” and the cell number change came out at 16.5%.
For `COC(=O)c1c(NC(=O)CN2CCCC(C)C2)c2c(C)cccc2n1C` (centres undefined), the Potency was 3.26 µM (active) and the cell number change is -24.5%.
On to `Cc1cccc(NC(=O)c2ccc([N+](=O)[O-])o2)c1`, for which the Potency is 13 µM (active) and the cell number change is 3.29%.
On the same counts, the results for `COc1ccc(C(=O)Nc2ccc(S(=O)(=O)N3CCCC3)cc2)c(OC)c1` are “inactive” and 7.48%.
Regarding `CC(=O)c1c(C)[nH]c(C(=O)Nc2ccc3c(c2)OCCO3)c1C`, the Potency result was “inactive” and the cell number change came out at -13.3%.
For `CC(C)(C)c1cc(CN2CCC(O)CC2)cc(C(C)(C)C)c1O`, in that order: “inactive” and 12.8%.
As for `NC(=O)c1ccc(Oc2ccc(-c3nnco3)cc2)c([N+](=O)[O-])c1`, the Potency result was “inactive” and the cell number change is 16.7%.
On the same counts, the results for `NC(=O)CSc1nc(N)c2c3c(sc2n1)CCCCC3` are “inactive” and -16.5%.
Regarding `COc1ccccc1CC(=O)Nc1cc(OC)c(NC(=O)c2ccccc2)cc1OC`, the Potency entry is “inactive” and the cell number change stood at -14.4%.
Regarding `CC(C)NC(=O)C(c1ccc(F)cc1)N(C(=O)CCC(=O)Nc1ccccn1)c1cccc(F)c1` (centres undefined), the Potency result is “inactive” and the cell number change was 7.14%.
As for `CC(CN1CCCC(C(N)=O)C1)c1ccccc1` (centres undefined), the Potency result was “inactive” and the cell number change was -8.59%.
In the case of `Cc1ccc(C)c(SCC(=O)NCc2ccco2)c1`, the Potency result is “inactive” and the cell number change is -4.84%.
`COC(=O)/C=C1\SC(=NC(=O)c2cccc(Cl)c2)NC1=O`: the Potency result was “inactive” and the cell number change is -23.4%.
As to `CCC(CC)c1nnc(NC(=O)CN2C(=O)NC3(CCCC3)C2=O)s1`, the cell number change is 9% and the outcome was “inactive [at 0.369 µM]”.
Regarding `Cn1c(=O)c2c(O)c(Cc3ccccc3)c(=O)[nH]c2n(C)c1=O`, the Potency entry was “inactive”.
As to `Cc1ccc(S(=O)(=O)N2CCN(S(=O)(=O)N3CCC(C)CC3)CC2)c(C)c1`, the Potency result was “inactive” and the cell number change is 12.8%.
For the compound `CCC(=O)Nc1ccc2c(c1)ncn2-c1ccc(C)cc1`, the Potency entry was “inactive” and the cell number change was 19.8%.
For the compound `O=C(Nc1ccc(N2CCOCC2)cc1)C1CC1`, the Potency entry was “inactive” and the cell number change is 20.3%.
`COc1ccc(C(CC(=O)O)NS(=O)(=O)c2ccc(C)cc2)cc1` (centres undefined): the Potency was 2.91 µM (active) and the cell number change is 9.41%.
Take `COc1ccc(NC(=O)CCCNC(=O)Cn2cnc3sc(C)c(C)c3c2=O)cc1OC`: the Potency entry was “inactive” and the cell number change turned out to be 19.7%.
For `CCOC(=O)Cc1csc(N/N=C/c2ccc(C(F)(F)F)cc2)n1`, the Potency entry is “inactive” and the cell number change turned out to be -3.51%.
On the same counts, the results for `CNc1cc(C)c(C#N)c2nc3ccccc3n12` are “inactive” and -18.9%.
Turning to `Cc1cccc2cc3c(N)c(C(=O)Nc4ccc(N5CCOCC5)cc4)sc3nc12`, the Potency entry was “inactive” and the cell number change turned out to be -1.66%.
As for `CN(C)CCCNCCCNC(=O)c1ccncc1`, the Potency entry was “inactive” and the cell number change is 10.5%.
On to `Cc1ccc(/C=N/N(C)C2=NS(=O)(=O)c3ccccc32)cc1`, for which the Potency result was “inactive” and the cell number change is 17.1%.
As for `Cc1ccc(S(=O)(=O)N2CCC(C(=O)NCCc3ccccc3)CC2)cc1`, the Potency is 23.1 µM (active) and the cell number change was -12.9%.
`Cc1ccc(S(=O)(=O)N(CC(=O)N2CCC(C)CC2)c2cccc(C)c2)cc1`: the Potency result was “inactive”.
As for `CC(NC(=O)C1CCCCC1)c1ccc2c(c1)OCCO2` (centres undefined), the Potency entry was “inactive”.
With `COc1cccc2c1OC1(C)CC2NC(=O)N1c1cccc(C(=O)N2CCN(c3ccccc3)CC2)c1` (centres undefined), the Potency result is “inactive” and the cell number change worked out at 3.44%.
For the compound `O=C(Nc1ccccc1C(=O)NCCCN1CCOCC1)c1ccc(Cl)cc1`, the Potency entry was “inactive” and the cell number change stood at 1.08%.
On to `O=C(COC(=O)Cn1cnc2ccccc21)NCCC1=CCCCC1`, for which the Potency result was “inactive” and the cell number change amounted to -15.3%.
Consider `Cc1ccc2ncnc(Nc3ccccc3)c2c1`, for which the Potency result was “inactive” and the cell number change was -8.5%.
On the same counts, the results for `CC(=O)Nc1ccc(S(=O)(=O)Nc2nnc(CC(C)(C)C)s2)cc1` are “inactive” and 0.722%.
